ATXN2 expr inh: inhibitors of ATXN2 expression; HEK-293 ATXN2-luciferase reporter, luminescence, 24 h; Potency, µM (top dose mostly 57 µM), most hits filed as inhibitors; 360,000 tested, 0.72% active; note: nearly all actives have a fitted effect of over 55% in size
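ATXN2-luciferase reporter cells (luciferase flanked by upstream and downstream ATXN2 gene portions) were treated 24 h at 37 °C with compounds at up to 57 uM. SteadyGlo luminescence gave expression; GF-AFC fluorescence gave viability.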
HepG2 tox: HepG2 cytotoxicity, counter-screen for TGF-b inhibitors; Potency, µM (highest dose often 46.1 µM), most hits filed as cytotoxic; HepG2 CAGA-GFP viability, ATP luminescence, 18 h; AID 588856; 410,000 tested, 0.76% active
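CellTiter-Glo luminescence gave cytotoxicity after 18 hours at 37 degrees C. The cells were HepG2 CAGA-GFP in 1% FBS DMEM, stimulated with 500 pg/mL TGF-beta after compound addition. %Activity was normalised to no-cell wells (complete cell-killing) and DMSO (no toxicity), and curves were fitted and classified.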
S2 tox: cell viability loss in ATXN counter-screen; 400,000 tested, 0.49% active; S2 cells (HEK-293 line with an ATXN2-luciferase reporter) viability, CellTiter-Fluor protease fluorescence, 24 h; AID 651635; Potency, µM (series often up to 56.7 µM), usual class: cytotoxic; note: nearly all actives have a fitted effect of over 40% in size
IL-1B inflam inh: inhibitors of inflammasome signaling (IL-1 beta secretion); THP-1 LPS/ATP IL-1B secretion, AlphaLISA, 16 h; stronger effect = lower value; activity change, % at 57.5 µM; 360,000 tested, 4.7% active; in the data active = activity change below about -50%; inconclusive = mostly about -30% to -49%
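THP-1 cells pretreated 1 hr with compounds (up to 57.5 uM final), then stimulated with LPS (250 ng/mL final) plus ATP (1.25 mM final); secreted IL-1B measured by AlphaLISA after 16 hr, decreased signal indicating inhibition.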
TGFb SMAD3 inh: blocks TGF-b signaling; Potency, µM (series often up to 46.1 µM), most hits filed as inhibitors; 410,000 tested, 1.2% active; HepG2 CAGA-GFP TGF-b/SMAD3 reporter, GFP fluorescence, 18 h; TGF-beta stimulated, 500 pg/mL final; note: nearly all actives have a fitted effect of over 65% in size
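First, reporter cells (HEPG2 CAGA-GFP) rested 2 h at 37 degrees C. Next, compounds were pinned in and TGF-beta added to 500 pg/mL final. After 18 h, GFP was imaged per cell and summed per well.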
Large screens that a line does not name were inactive; ! = not confirmed by another sample. The list is not random: actives were taken first. Their share in the collection is about 5.7%. Unless noted, calls come from the whole dose curve; as a rule, active = well fitted curve in the direction sought with a large enough effect; inconclusive = small, poorly fitted or top-dose-only effect, or another doubt; inactive = no such curve, though single readings can be large; an effect the other way counts as inactive or inconclusive.

CC1CCN(CCOCCOc2ccc(Br)cc2Cl)CC1	S2 tox inconclusive, IL-1B inflam inh inconclusive
Cc1ccc(C(=O)O/N=C(\N)c2cccc([N+](=O)[O-])c2)cc1	none
CCCCNC(=O)C1(C)CCCCN1Cc1ccccc1-c1ccccc1 (centres undefined)	ATXN2 expr inh inconclusive, HepG2 tox 20µM, TGFb SMAD3 inh inconclusive
CCC(C)N1C(=O)S/C(=C/c2ccc(N3CCOCC3)cc2C)C1=O (centres undefined)	none (no result: S2 tox)
Cc1cc(C)cc(NC(=O)c2cc(C)nc3c2c(C)nn3-c2ccccc2)c1	none (no result: IL-1B inflam inh)
CCOC(=O)C1CCN(C(=O)Cn2nc(CC)n3c(cc4sccc43)c2=O)CC1	TGFb SMAD3 inh inconclusive (no result: ATXN2 expr inh, S2 tox, IL-1B inflam inh)
CS(=O)(=O)N(CC(O)CON=C1c2ccccc2-c2ccccc21)c1ccc(F)cc1 (centres undefined)	ATXN2 expr inh inconclusive, TGFb SMAD3 inh 18µM
CN(C)CCNC(=O)c1ccc(-n2c(-c3ccccc3)cc3c2CCCC3)cc1	HepG2 tox 17.8µM, TGFb SMAD3 inh inconclusive (no result: ATXN2 expr inh, S2 tox, IL-1B inflam inh)
Cc1ccccc1NC(C)C(=O)N/N=C/c1ccccc1OCc1cccc(Br)c1 (centres undefined)	IL-1B inflam inh inconclusive
Cc1nn(-c2ccccc2)c2c1N(CCCC(=O)NCc1ccc(OC(C)C)cc1)C(=O)CS2	ATXN2 expr inh inconclusive, S2 tox inconclusive, TGFb SMAD3 inh inconclusive (no result: IL-1B inflam inh)
Cc1ccccc1C(=O)Nc1ccc2nc(Nc3cccc(C(F)(F)F)c3)cc(C)c2c1	ATXN2 expr inh inconclusive, TGFb SMAD3 inh 14.1µM (no result: IL-1B inflam inh)
CC(C)(C)NC(=O)C[C@H]1C[C@H](C(=O)N2CCOCC2)[C@@]2(CCC3CCCC3)c3[nH]c4cc(-c5ccco5)ccc4c3CCN2C1=O	ATXN2 expr inh inconclusive, S2 tox inconclusive, TGFb SMAD3 inh inconclusive
Cc1nc2c(OCc3ccc(C(F)(F)F)cc3)cccn2c1N(C)C(=O)CCC1CCCC1	ATXN2 expr inh 31.6µM, S2 tox inconclusive, TGFb SMAD3 inh inconclusive
COc1cc(-c2nc(C)cnc2C)cc2c1OCCN(C(=O)Cc1cc(OC)c(OC)c(OC)c1)C2	none (no result: ATXN2 expr inh, HepG2 tox, IL-1B inflam inh, TGFb SMAD3 inh)
CCOc1ccccc1NC(=O)[C@@H](NC(=O)c1cccc(S(=O)(=O)N2CCOCC2)c1)C(C)C	none
FC(F)(F)c1cccc(-c2cc3nc(NC4CCCCC4)ccn3n2)c1	ATXN2 expr inh inconclusive, S2 tox inconclusive, TGFb SMAD3 inh 16µM
O=C(/C=C/c1cccc([N+](=O)[O-])c1)N1CCN(c2ccccn2)CC1	none
Cc1ccc(NC(=O)c2cccs2)cc1S(=O)(=O)Nc1cccc(Cl)c1	IL-1B inflam inh -131, TGFb SMAD3 inh inconclusive
Cc1cc(C2CCCCC2)n(O)c(=O)c1	ATXN2 expr inh 18µM, S2 tox 20µM!, TGFb SMAD3 inh inconclusive
Cc1cc(Br)ccc1OCCOCCN1CCCC1	none (no result: ATXN2 expr inh)
CC(C)N(C(=O)[C@H]1C[C@H](CC(=O)NCc2cccc(C(F)(F)F)c2)C(=O)N2CCc3c([nH]c4cc(-c5ccco5)ccc34)[C@]12C)C(C)C	ATXN2 expr inh inconclusive, S2 tox inconclusive, IL-1B inflam inh -67, TGFb SMAD3 inh inconclusive
CCCN(CCC)C(=O)CC(c1ccccc1)c1ccc(C)cc1O (centres undefined)	TGFb SMAD3 inh inconclusive
C/C(=N\OC(=O)c1c(-c2ccccc2Cl)noc1C)c1ccncc1	IL-1B inflam inh -145 (no result: ATXN2 expr inh)
Cc1ccnc(NC(c2ccccn2)c2c(C)[nH]c3ccccc23)c1 (centres undefined)	IL-1B inflam inh -106, TGFb SMAD3 inh inconclusive
C/C(=N\N=C(N)N)c1ccc(Cl)c(Cl)c1	IL-1B inflam inh -103, TGFb SMAD3 inh inconclusive
COc1ccc(-c2cn[nH]c2-c2ccc(OCc3ccc([N+](=O)[O-])cc3)cc2O)cc1	S2 tox inconclusive, IL-1B inflam inh -55.6, TGFb SMAD3 inh inconclusive
Cc1ccc(NC(=O)COc2ccc(/C=C3/SC(=Nc4ccccc4)N(Cc4cccnc4)C3=O)cc2)cc1	ATXN2 expr inh 14.1µM, S2 tox inconclusive
CC1CCN(c2ccc(-c3cccc(NC(=O)C(F)(F)F)c3)nn2)CC1	ATXN2 expr inh inconclusive, HepG2 tox 20µM, IL-1B inflam inh inconclusive
CCCCCCCCc1ccc(CCC(N)(CO)CO)cc1	ATXN2 expr inh 31µM (no result: HepG2 tox, S2 tox, IL-1B inflam inh, TGFb SMAD3 inh)
COc1cc2c(cc1OC)C(c1ccccc1)N(C(=O)CCl)CC2 (centres undefined)	ATXN2 expr inh 28µM, IL-1B inflam inh -96 (no result: S2 tox)
COc1cccc(C(=O)Nn2c(-c3cccs3)nc3ccccc3c2=O)c1OC	none
COc1ccc(NC(=O)c2c(NCc3ccc(C)o3)sc3c2CCC(C)C3)cc1 (centres undefined)	ATXN2 expr inh inconclusive, S2 tox inconclusive, TGFb SMAD3 inh inconclusive (no result: IL-1B inflam inh)
CCOC(=O)C1CCN(C(=O)Cn2c(=O)oc3cc(S(=O)(=O)N4CCC(C)CC4)ccc32)CC1	none (no result: IL-1B inflam inh)

Screens deposited in PubChem BioAssay by National Center for Advancing Translational Sciences (NCATS).
